FMDV inh: High Throughput Screening for Foot and Mouth Disease Virus Antivirals; FMDV antiviral cell-based qHTS; Potency, µM (titrated, usually from 57.9 µM), most hits filed as inhibitors; actives 1.2% (n = 410,000); calls by dose curve; tested in HEK293T cells; note: read-out not given here; nearly all actives have a fitted effect of over 45% in size
HCMV inh: qHTS Assay for inhibitors of the human cytomegalovirus (HCMV) | HFF cells, HCMV-luciferase reporter, 72 h; active compounds read low | activity change, negative = inhibition, % at 57.5 µM | actives 4.5% (n = 410,000); in the data active = activity change below about -60%; inconclusive = no clear call, values can overlap the other calls; inactive = above about -39%
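Inhibition of viral replication was scored as loss of reporter luminescence in HFFs infected with HCMV-luciferase (MOI 1 PFU/cell) for 72 h; compounds tested at 2 doses, normalized to buffer and Salinomycin controls.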
LASV entry inh: qHTS for Inhibitors of binding or entry into cells for Lassa Virus. actives 1.2% (n = 300,000). Lassa virus pseudotype entry inhibition, cell reporter. Potency, µM (highest dose often 37.9 µM), most hits filed as inhibitors; calls by dose curve; tested in HEK293 cells; note: nearly all actives have a fitted effect of over 50% in size
HCV inh: qHTS Assay for Inhibitors of Hepatitis C Virus (HCV); Huh7.5.1 HCVcc-Cre infection, luciferase reporter, 44 h; Potency, µM (series often up to 41.8 µM), hits mostly inhibitors; actives 3.4% (n = 340,000); AID 651820, 2012; active = well fitted inhibition curve with a large enough effect; inconclusive = small, poorly fitted or top-dose-only effect, or another doubt; inactive = no such curve, though single readings can be large or run the other way
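1,000 cells/well; 4 h culture; + compound; + HCVcc-Cre (~0.5 moi); 44 h; luciferase substrate, RT 15 min; read 15 sec.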
MARV entry inh: qHTS for inhibitors of binding or entry into cells for Marburg Virus. Marburg virus pseudotyped entry inhibition, cell reporter. Potency, µM (top dose mostly 37.8 µM), usual class: inhibitors. actives 1.8% (n = 300,000). AID 540276, 2011; calls by dose curve; tested in HEK293 cells
Numbers stand for hits; i = inactive; ? = inconclusive; nt = no result shown; [ ] = remark or other dose. A selection: hits, their analogues and other compounds. The true share with any hit is near 7.9%.

SMILES	FMDV inh	HCMV inh	LASV entry inh	HCV inh	MARV entry inh
Cc1cc(OCC(=O)N2CCc3ccccc3C2)c(C)cc1Br	i	i	?	?	?
CCn1c(SCC(=O)Nc2cc(C(C)(C)C)nn2-c2ccccc2)nnc1-c1cccs1	i	i	?	16µM	?
C=C(C)CN1CCN(S(=O)(=O)c2ccc(C)c(N(C)S(=O)(=O)c3ccc(C)cc3)c2C)CC1	i	-73	?	?	?
C[C@]12CCC3[C@@H](CC[C@@H]4C[C@H](O)CC[C@]34C)[C@@H]1CCC2=O (stereo partly drawn)	i	-75	nt	i	nt
O=C1C(n2cccc2)c2ccccc2N1Cc1ccc(C(F)(F)F)cc1 (stereo not drawn)	nt	i	nt	nt	nt
CCCCCCSc1cc(-c2nc3ccc(C)cn3c2NCCCC)ccc1OC	35.5µM	i	nt	i	nt
COc1cc2nc(N3CCN(C(=O)OCc4ccccc4)C(C(=O)NC(C)(C)C)C3)nc(N)c2cc1OC (stereo not drawn)	nt	nt	?	nt	11.2µM
CC[C@@H](C)[C@H]1O[C@]2(CC[C@@H]1C)C[C@@H]1C[C@H](C/C=C(/C)[C@H](O[C@@H]3C[C@H](OC)[C@H](O[C@@H]4C[C@H](OC)[C@@H](O)[C@H](C)O4)[C@H](C)O3)[C@@H](C)/C=C\C=C3CO[C@@H]4[C@H](O)C(C)=C[C@@H](C(=O)O1)[C@]34O)O2 (tested in a mixture with another compound)	i	nt	nt	nt	nt
CCCCn1c(N)c(N(CC(C)C)C(=O)CCCn2c(=O)oc3ccccc32)c(=O)[nH]c1=O	i	i	i	i	i
NC(N)=NC(=O)c1nc(Cl)c(N)nc1N	i	i	i	?	i
O=C(O)c1ccccc1N/N=C/c1cc(Br)cc(Br)c1O	i	i	?	i	14.6µM
CCc1nnc(NC(=O)CSc2nnc(-c3ccccc3NC(=O)c3ccccc3)o2)s1	nt	i	i	11.2µM	i
O=C1C=C(Nc2ccc(F)cc2)c2ccccc2C1=O	?	i	?	?	?
O=C1ON=C(c2ccc(Cl)cc2)/C1=C/c1ccc(O)cc1	13µM	-100	i	?	?
COc1ccccc1NC(=O)CSc1nnc(-c2ccccc2C)o1	i	i	?	nt	?
CCN1/C(=C/C=C/C=C/c2sc3ccccc3[n+]2CC)Sc2ccccc21	nt	nt	1.8µM	i[8.37 µM]	4.6µM
CCn1c(=O)c2cc(C(=O)NCc3ccc(F)cc3Cl)sc2c2ccccc21	i	i	i	nt	i
S=C(Nc1ccc(Br)cc1)NC1CCCC1	i	-65	?	i	i
COc1cc(/C=C2\C(=O)ON=C2c2ccccc2)cc(Br)c1O	10µM	i	i	i	i
CCOc1cc(C2c3c(n[nH]c3C)C(=O)N2c2ccc(Br)cc2)ccc1O (stereo not drawn)	i	?	i	25µM	i
Cc1ccccc1NC(=S)Nc1cccc2cnccc12	?	-65	i	i	i
Cc1cc(N/N=C/c2ccc(Cl)cc2)nc(NCc2ccccc2)n1	i	i	?	35µM	?
CCCCNc1c(-c2ccc(-c3ccc(C(C)=O)cc3)c(OC)c2)nc2cc(C)ccn12	?	-92.9	nt	?	nt
CCC[C@H]1[C@@H](NS(=O)(=O)c2ccccc2C)CC[C@@]23CCCN2C(=O)CCC[C@@H]13	nt	i	nt	nt	nt
COc1ccc(/C=C/C(O)=C2/C(=O)N(C)C3(C)CC2c2ccccc2O3)cc1 (stereo not drawn)	14.1µM	-84.9	?	i	8.2µM
SMILES	FMDV inh	HCMV inh	LASV entry inh	HCV inh	MARV entry inh
O=[N+]([O-])c1cc(Oc2cccnc2)cc([N+](=O)[O-])c1	i	i	i	i	i
CC1CC(C)CN(c2ncc3c(n2)CC(c2ccccc2Cl)CC3=O)C1 (stereo not drawn)	?	i	10µM	i	?
O=C(O[C@H]1CC[C@@]23CCCN2C(=O)CCC[C@H]3[C@H]1Cc1ccccc1)N1CCCC1	nt	i	nt	nt	nt
Oc1ccc(/C=N/Nc2nccnc2Cl)c(O)c1	i	-97.4	?	?	?
Cc1cc(CNC(=O)c2cccc([N+](=O)[O-])c2C)c2ccccc2n1	14µM	-73	?	?	?
Cc1ccc(NC(=O)c2cc(-c3ccccc3)nn2-c2ccccc2)cc1	i	i	?	?	?
CCOc1ccc(NC(=S)NC23CC4CC(CC(C4)C2)C3)cc1	i	i	nt	i	nt
Clc1ccc(CN2C3=NCCN3c3ccccc32)cc1Cl	?	i	i	10µM	?
CCCN=C(C)c1c(-c2ccccc2)[nH]n(-c2nc3ccccc3s2)c1=O	?	i	i	i	i
COc1cccc(NC(=O)COC(=O)COc2cccc3c2OC(C)(C)C3)c1	i	i	i	i	i
O=C(NCCSCc1ccco1)c1ccc(CN2CCOCC2)cc1	nt	i	?	i	i
Cc1ccccc1-c1cc(C(=O)NCc2ccco2)n(CC2CC(c3cccnc3)=NO2)n1 (stereo not drawn)	i	i	nt	?	nt
CC(=O)Nc1nc(C)c(-c2csc(Nc3ccc(O)cc3)n2)s1	i	nt	?	10µM	4.6µM
Cc1cc(=O)oc2cc(OCC(=O)N3CCN(C(=O)C4COc5ccccc5O4)CC3)ccc12 (stereo not drawn)	?	?	nt	18µM	nt
O=S(=O)(c1cccc2cccnc12)N1CCc2ccccc21	i	-62.7	i	i	i
CN(C)c1ccc([C@H]2[C@@H]3C(=O)N(c4ccc(C(=O)O)cc4)C(=O)[C@H]3ON2c2ccccc2)cc1	nt	nt	nt	nt	i
O=C(/C=C/c1cccs1)Nc1cccc(NC(=O)/C=C/c2cccs2)n1	i	i	?	?	?
Clc1ccc(OCc2nc(-c3ccc(-n4cccc4)cc3)no2)cc1	i	i	i	nt	i
COc1ccc(C(C)=O)cc1CSc1ncccn1	i	?	i	?	?
CC(=O)[C@@]1(O)CC[C@H]2[C@@H]3C=C(Cl)C4=CC(=O)[C@@H]5C[C@@H]5[C@]4(C)[C@H]3CC[C@@]21C	i	nt	nt	nt	nt
Cc1[nH]c2ccccc2c1/C=N/NC(=S)NC(C)C	?	?	?	10µM	?
CCOc1ccc(NC(=O)Cc2ccccc2)c([N+](=O)[O-])c1	i	i	i	i	?
Cc1cc2nc(C)n(CCCNC(=O)Nc3cccc4ccccc34)c2cc1C	i	-80	?	?	i
O=S(=O)(c1ccccc1)c1nc(NCc2ccccc2)sc1Cl	i	-70	i	i	i
CC(=O)Nc1ccc(C(=O)OCC(=O)NC2CCCCCC2)cc1	i	i	nt	nt	nt
SMILES	FMDV inh	HCMV inh	LASV entry inh	HCV inh	MARV entry inh
COc1ccccc1N1CCN(C(=O)CSc2nc3ccccc3o2)CC1	i	i	i	i	?
Cc1cc(C)cc(NC(=O)CSc2oc(-c3cccs3)nc2S(=O)(=O)c2ccc(Br)cc2)c1	?	i	i	nt	i
CC(C)C(=O)Nc1ccc(Br)cc1Cl	i	?	i	i	i
CC1CCC2(CC1)OCC1(CCC3(COC4(CCC(C)CC4)OC3)C1=O)CO2 (stereo not drawn)	?	i	i	i	i
O=C1NC(=O)N(Cc2ccc(F)cc2)C(=O)/C1=C/c1cccs1	31.6µM	i	i	i	i
CN(C)S(=O)(=O)c1ccc(C(=O)NCCC(=O)N2CCCC2)cc1	i	i	i	i	?
Cc1cc(C)nc(NC(=NCCc2c[nH]c3ccccc23)NC(=O)Nc2ccccc2)n1	i	?	?	?	15µM
CCCCC(c1nnnn1CS(=O)(=O)c1ccc(C)cc1)N1CCN(c2ccccc2)CC1 (stereo not drawn)	i	i	?	i	14µM
